# Results reported in PubChem BioAssay AID1159580 (chemical genetic matrix, 2015).
# Out of some 5,500 compounds screened, about 2,000 (36%) were called active. Not shown: some 18% with an inconclusive outcome. Some of the results follow. Values without a mark were called inactive. Rule as the data show it: active = normalized growth mostly below about 0.91 (no sharp cut-off); inconclusive = no clear call, values can overlap the other calls; inactive = mostly above about 0.92.
# Experiment: chemical genetic growth profiling, strain panel (AID 1159580);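 also: tested at 20 µM; growth read once vehicle control cultures reached saturation at 30 °C; 1 = growth at the plate median or of vehicle wells; lower values mean less growth of the strain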
# Conditions: S. cerevisiae deletion strains, growth OD
structure (smiles),measurement,setting,value
C[C@]12CCC(=O)C=C1CCc1ccc(O)cc12,normalized growth,"locus YBR021W, strain FUR4, hits give low values",1.03
same,normalized growth,"locus YBR229C, strain ROT2, hits give low values",1
same,normalized growth,"locus YCL029C, strain bik1, hits give low values",0.992
same,normalized growth,"locus YDL035C, strain GPR1, hits give low values",1.04
same,normalized growth,"locus YDL074C, strain BRE1, hits give low values",1.04
same,normalized growth,"locus YDL101C, strain DUN1, hits give low values",1.01
same,normalized growth,"locus YDL134C, strain PPH21, hits give low values",1
same,normalized growth,"locus YDL185W, strain tfp1, hits give low values",0.992
same,normalized growth,"locus YDL192W, strain arf1, hits give low values",0.998
same,normalized growth,"locus YDR101C, strain arx1, hits give low values",0.984
same,normalized growth,"locus YDR150W, strain NUM1, hits give low values",1
same,normalized growth,"locus YDR162C, strain NBP2, hits give low values",1.01
same,normalized growth,"locus YDR318W, strain mcm21, hits give low values",0.986
same,normalized growth,"locus YDR388W, hits give low values",0.991
same,normalized growth,"locus YDR502C, strain sam2, hits give low values",0.968
same,normalized growth,"locus YEL061C, strain CIN8, hits give low values",1
same,normalized growth,"locus YER110C, hits give low values",0.982
same,normalized growth,"locus YER155C, strain BEM2, hits give low values",0.996
same,normalized growth,"locus YER167W, strain BCK2, hits give low values",1.02
same,normalized growth,"locus YGL078C, strain dbp3, hits give low values",0.995
same,normalized growth,"locus YGL086W, strain mad1, hits give low values",0.982
same,normalized growth,"locus YGL248W, strain PDE1, hits give low values",0.996
same,normalized growth,"locus YGR078C, strain PAC10, hits give low values",0.998
same,normalized growth,"locus YGR135W, strain pre9, hits give low values",0.973
same,normalized growth,"locus YGR252W, strain gcn5, hits give low values",0.961
same,normalized growth,"locus YHR030C, strain SLT2, hits give low values",1.01
same,normalized growth,"locus YHR079C, strain IRE1 (second series), hits give low values",0.989
same,normalized growth,"locus YHR094C, strain hxt1, hits give low values",0.993
same,normalized growth,"locus YHR129C, strain ARP1, hits give low values",1
same,normalized growth,"locus YHR200W, strain rpn10, hits give low values",0.989
same,normalized growth,"locus YIL066C, strain RNR3, hits give low values",1.02
same,normalized growth,"locus YIL073C, strain SPO22, hits give low values",1.04
same,normalized growth,"locus YIL125W, strain kgd1, hits give low values",0.987
same,normalized growth,"locus YIR030C, strain dcg1, hits give low values",1.01
same,normalized growth,"locus YJL095W, strain BCK1, hits give low values",1
same,normalized growth,"locus YJL134W, strain LCB3, hits give low values",1.01
same,normalized growth,"locus YJL168C, strain set2, hits give low values",0.987
same,normalized growth,"locus YJL187C, strain SWE1 (second series), hits give low values",1
same,normalized growth,"locus YJR043C, strain POL32, hits give low values",1.01
same,normalized growth,"locus YKL009W, strain mrt4, hits give low values",1.03
same,normalized growth,"locus YKL068W, hits give low values",0.991
same,normalized growth,"locus YKL085W, strain MDH1 (second series), hits give low values",0.999
same,normalized growth,"locus YKL085W, strain MDH1, hits give low values",0.999
same,normalized growth,"locus YKL190W, strain CNB1, hits give low values",1.01
same,normalized growth,"locus YKR001C, strain vps1, hits give low values",0.977
same,normalized growth,"locus YLR039C, strain RIC1, hits give low values",1.06
same,normalized growth,"locus YLR058C, strain SHM2, hits give low values",1.02
same,normalized growth,"locus YLR102C, strain apc9, hits give low values",0.994
same,normalized growth,"locus YLR262C, strain YPT6, hits give low values",1.07
same,normalized growth,"locus YLR268W, strain sec22, hits give low values",0.98
same,normalized growth,"locus YLR342W, strain FKS1 (second series), hits give low values",0.997
same,normalized growth,"locus YLR371W, strain rom2, hits give low values",0.994
same,normalized growth,"locus YLR418C, strain cdc73, hits give low values",0.982
same,normalized growth,"locus YML016C, strain PPZ1, hits give low values",1.01
same,normalized growth,"locus YML032C, strain rad52, hits give low values",0.982
same,normalized growth,"locus YML124C, strain tub3, hits give low values",0.979
same,normalized growth,"locus YMR078C, strain ctf18, hits give low values",0.987
same,normalized growth,"locus YMR223W, strain ubp8, hits give low values",0.988
same,normalized growth,"locus YMR307W, strain GAS1, hits give low values",1.04
same,normalized growth,"locus YNL067W, strain RPL9B, hits give low values",0.999
same,normalized growth,"locus YNL233W, strain BNI4, hits give low values",0.99
same,normalized growth,"locus YNL250W, strain rad50, hits give low values",1.01
same,normalized growth,"locus YNL271C, strain bni1, hits give low values",0.982
same,normalized growth,"locus YNL298W, strain CLA4, hits give low values",0.987
same,normalized growth,"locus YNL307C, strain MCK1, hits give low values",0.983
same,normalized growth,"locus YNR052C, strain pop2, hits give low values",0.982
same,normalized growth,"locus YOL012C, strain htz1",1.09
same,normalized growth,"locus YOL147C, strain pex11, hits give low values",0.994
same,normalized growth,"locus YOR061W, strain CKA2, hits give low values",1.03
same,normalized growth,"locus YOR069W, strain VPS5, hits give low values",1.01
same,normalized growth,"locus YOR136W, strain idh2, hits give low values",0.97
same,normalized growth,"locus YOR144C, strain elg1, hits give low values",0.985
same,normalized growth,"locus YOR184W, strain ser1, hits give low values",1.03
same,normalized growth,"locus YOR316C, strain cot1, hits give low values",0.99
same,normalized growth,"locus YPL241C, strain CIN2, hits give low values",1
same,normalized growth,"locus YPR119W, strain clb2, hits give low values",0.986
same,normalized growth,"locus YPR141C, strain kar3, hits give low values",0.994
same,normalized growth,"locus YPR163C, strain tif3, hits give low values",0.984
same,normalized growth,"locus YPR167C, strain met16, hits give low values",0.987
same,normalized growth,"strain wtn01, hits give low values",0.992
CC12CCC(=O)C=C1CCc1ccccc12 (configuration not stated),normalized growth,"locus YAL021C, strain ccr4, hits give low values",0.992
same,normalized growth,"locus YAL026C, strain drs2, hits give low values",0.985
same,normalized growth,"locus YAL030W, strain snc1, hits give low values",0.984
same,normalized growth,"locus YBL061C, strain skt5, hits give low values",0.981
same,normalized growth,"locus YBR009C, strain hhf1, hits give low values",0.985
same,normalized growth,"locus YBR023C, strain chs3, hits give low values",0.979
same,normalized growth,"locus YBR171W, strain sec66, hits give low values",0.972
same,normalized growth,"locus YBR231C, strain swc5, hits give low values",0.985
same,normalized growth,"locus YBR279W, strain paf1, hits give low values",0.985
same,normalized growth,"locus YCL011C, strain gbp2, hits give low values",0.997
same,normalized growth,"locus YCL016C, strain dcc1, hits give low values",0.978
same,normalized growth,"locus YCL061C, strain MRC1, hits give low values",0.977
same,normalized growth,"locus YCL069W, strain vba3, hits give low values",0.986
same,normalized growth,"locus YCR088W, strain abp1, hits give low values",0.966
same,normalized growth,"locus YDL005C, strain med2, hits give low values",0.985
same,normalized growth,"locus YDL040C, strain nat1, hits give low values",0.967
same,normalized growth,"locus YDR001C, strain nth1, hits give low values",0.967
same,normalized growth,"locus YDR069C, strain doa4, hits give low values",0.984
same,normalized growth,"locus YDR137W, strain rgp1, hits give low values",1.05
same,normalized growth,"locus YDR159W, strain sac3, hits give low values",0.955
same,normalized growth,"locus YDR195W, strain ref2",0.947
same,normalized growth,"locus YDR297W, strain sur2, hits give low values",0.978
same,normalized growth,"locus YDR334W, strain swr1, hits give low values",0.959
same,normalized growth,"locus YDR335W, strain msn5, hits give low values",0.978
same,normalized growth,"locus YDR392W, strain spt3, hits give low values",0.825
same,normalized growth,"locus YEL003W, strain gim4, hits give low values",0.981
same,normalized growth,"locus YEL037C, strain rad23, hits give low values",0.972
same,normalized growth,"locus YEL061C, strain CIN8 (second series), hits give low values",0.966
same,normalized growth,"locus YER015W, strain faa2, hits give low values",0.986
same,normalized growth,"locus YER016W, strain bim1, hits give low values",0.972
same,normalized growth,"locus YER111C, strain swi4, hits give low values",0.972
same,normalized growth,"locus YER155C, strain BEM2 (second series), hits give low values",0.849 (active)
same,normalized growth,"locus YFR010W, strain ubp6, hits give low values",0.99
same,normalized growth,"locus YGL167C, strain pmr1, hits give low values",0.97
same,normalized growth,"locus YGL173C, strain kem1, hits give low values",0.985
same,normalized growth,"locus YGL227W, strain vid30, hits give low values",0.979
same,normalized growth,"locus YGL240W, strain doc1, hits give low values",0.925
same,normalized growth,"locus YGL253W, strain hxk2, hits give low values",0.98
same,normalized growth,"locus YHR013C, strain ard1, hits give low values",0.941
same,normalized growth,"locus YHR027C, strain rpn1, hits give low values",0.994
same,normalized growth,"locus YHR142W, strain chs7, hits give low values",0.978
same,normalized growth,"locus YJL092W, strain hpr5, hits give low values",0.974
same,normalized growth,"locus YJL095W, strain BCK1 (second series), hits give low values",0.994
same,normalized growth,"locus YJL115W, strain asf1, hits give low values",0.977
same,normalized growth,"locus YJL129C, strain trk1, hits give low values",0.964
same,normalized growth,"locus YJL154C, strain vps35, hits give low values",0.972
same,normalized growth,"locus YJL164C, strain tpk1, hits give low values",0.984
same,normalized growth,"locus YJL166W, strain qcr8, hits give low values",0.977
same,normalized growth,"locus YJL187C, strain SWE1, hits give low values",0.982
same,normalized growth,"locus YKL160W, strain elf1, hits give low values",1
same,normalized growth,"locus YKR026C, strain gcn3, hits give low values",0.951
same,normalized growth,"locus YKR091W, strain srl3, hits give low values",0.971
same,normalized growth,"locus YLL001W, strain dnm1, hits give low values",0.968
same,normalized growth,"locus YLL026W, hits give low values",0.979
same,normalized growth,"locus YLL041C, strain sdh2, hits give low values",0.973
same,normalized growth,"locus YLR027C, strain aat2, hits give low values",0.99
same,normalized growth,"locus YLR221C, strain rsa3, hits give low values",1.01
same,normalized growth,"locus YLR258W, strain gsy2, hits give low values",0.992
same,normalized growth,"locus YLR262C, strain YPT6 (second series), hits give low values",1.07
same,normalized growth,"locus YLR320W, strain mms22, hits give low values",0.973
same,normalized growth,"locus YLR342W, strain FKS1, hits give low values",0.977
same,normalized growth,"locus YLR357W, strain rsc2, hits give low values",0.844 (active)
same,normalized growth,"locus YLR370C, strain arc18, hits give low values",0.984
same,normalized growth,"locus YLR384C, strain iki3, hits give low values",0.972
same,normalized growth,"locus YML120C, strain ndi1, hits give low values",0.984
same,normalized growth,"locus YMR058W, strain fet3, hits give low values",0.982
same,normalized growth,"locus YMR125W, strain sto1, hits give low values",0.969
same,normalized growth,"locus YMR129W, hits give low values",0.983
same,normalized growth,"locus YMR205C, strain PFK2, hits give low values",0.985
same,normalized growth,"locus YMR231W, strain pep5, hits give low values",0.977
same,normalized growth,"locus YNL071W, strain lat1, hits give low values",0.978
same,normalized growth,"locus YNL209W, strain ssb2, hits give low values",0.989
same,normalized growth,"locus YNL248C, strain rpa49, hits give low values",0.951
same,normalized growth,"locus YNL322C, strain KRE1 (second series), hits give low values",0.962
same,normalized growth,"locus YNR049C, strain mso1, hits give low values",0.98
same,normalized growth,"locus YOR001W, strain rrp6, hits give low values",0.994
same,normalized growth,"locus YOR070C, strain gyp1, hits give low values",0.992
same,normalized growth,"locus YOR080W, strain dia2, hits give low values",0.974
same,normalized growth,"locus YOR083W, strain WHI5, hits give low values",1
same,normalized growth,"locus YOR106W, strain vam3, hits give low values",1
same,normalized growth,"locus YOR265W, strain rbl2, hits give low values",0.984
same,normalized growth,"locus YOR270C, strain vph1, hits give low values",0.931
same,normalized growth,"locus YOR290C, strain snf2, hits give low values",0.933
same,normalized growth,"locus YPL051W, strain arl3, hits give low values",0.994
same,normalized growth,"locus YPL078C, strain atp4, hits give low values",0.977
same,normalized growth,"locus YPL106C, strain sse1, hits give low values",0.973
same,normalized growth,"locus YPL240C, strain hsp82, hits give low values",0.985
